# Substitutions are numbered along the chain they refer to.
# Legend:
# Test in all cases: yeast three-hybrid, YBZ-1, SC-Leu-His + 0.5 mM 3-AT, 4 days
# Details in all cases: tags: N-Gal4 AD-HA kept; label: inside an RPR1-promoter hybrid RNA with tandem MS2 sites; ssRNA
# PUM1 PUF domain R8-FFR = PUM1 PUF domain R8-FFR (Homo sapiens, UniProt Q14671 828-1176, N1122F;Y1123F;Q1126R)
# Outline: (§1)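 The interaction score is the logarithmic change in variant frequency from input to selection. It uses log2, with a pseudocount of 1 for absent variants, and frequencies came from PCR-amplified, Illumina-sequenced repeat regions. The libraries were Pumilio-1 PUF domains randomized at the three base-contacting residues per repeat, co-expressed with matching RNA elements in strain YBZ-1 (LexA–MS2 coat fusion, HIS3 reporter). Plating lasted four days on SC-Leu (input) or SC-Leu-His + 0.5 mM 3-AT (selection).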
# PUM1 PUF domain R6-AYR = target: T1, PUM1 PUF domain R6-AYR (Homo sapiens, UniProt Q14671 828-1176, N1043A;Q1047R)
# T1 sequence: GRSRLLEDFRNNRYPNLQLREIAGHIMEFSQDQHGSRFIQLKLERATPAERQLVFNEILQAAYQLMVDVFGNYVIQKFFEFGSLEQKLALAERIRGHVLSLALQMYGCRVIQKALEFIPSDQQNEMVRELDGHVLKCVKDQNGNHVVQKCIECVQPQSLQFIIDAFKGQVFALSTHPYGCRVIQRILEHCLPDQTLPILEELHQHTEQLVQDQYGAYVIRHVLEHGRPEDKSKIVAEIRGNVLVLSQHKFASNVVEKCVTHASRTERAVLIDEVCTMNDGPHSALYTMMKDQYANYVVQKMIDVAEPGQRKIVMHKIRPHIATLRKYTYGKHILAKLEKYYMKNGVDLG
# Outline: as §1
# PUM1 PUF domain R8-SYP = PUM1 PUF domain R8-SYP (Homo sapiens, UniProt Q14671 828-1176, N1122S;Q1126P)
# Outline: as §1
# PUM1 PUF domain R6-FYL = target: T2, PUM1 PUF domain R6-FYL (Homo sapiens, UniProt Q14671 828-1176, N1043F;Q1047L)
# T2 sequence: T1 sequence with A216F, R220L
# Outline: as §1
# PUM1 PUF domain R8-LFR = PUM1 PUF domain R8-LFR (Homo sapiens, UniProt Q14671 828-1176, N1122L;Y1123F;Q1126R)
# Outline: as §1
# PUM1 PUF domain R5-GTE = PUM1 PUF domain R5-GTE (Homo sapiens, UniProt Q14671 828-1176, C1007G;R1008T;Q1011E)
# Outline: as §1
# PUM1 PUF domain R7-QRK = PUM1 PUF domain R7-QRK (Homo sapiens, UniProt Q14671 828-1176, S1079Q;N1080R;E1083K)
# Outline: as §1
# PUM1 PUF domain R3-IWK = PUM1 PUF domain R3-IWK (Homo sapiens, UniProt Q14671 828-1176, C935I;R936W;Q939K)
# Outline: as §1
# PUM1 PUF domain R3-TVE = PUM1 PUF domain R3-TVE (Homo sapiens, UniProt Q14671 828-1176, C935T;R936V;Q939E)
# Outline: as §1
sequence,measurement,setting,value
GGCUAGAACUAGUGGAUCCCCCGGCGCCCGGCGGCUCGAGCCCGGGUAAGUGUAAAUAGUCUGCAUGCCGCCGGGCGCCAUGCCUGCAGGUCGACUCUAGAAAACAUG,binding signal,PUM1 PUF domain R8-FFR,4.42 log2 enrichment (interaction score)
same,binding signal,PUM1 PUF domain R6-AYR,6.13 log2 enrichment (interaction score)
same,binding signal,PUM1 PUF domain R8-SYP,4.16 log2 enrichment (interaction score)
same,binding signal,PUM1 PUF domain R6-FYL,3.73 log2 enrichment (interaction score)
same,binding signal,PUM1 PUF domain R8-LFR,4.31 log2 enrichment (interaction score)
GGCUAGAACUAGUGGAUCCCCCGGCGCCCGGCGGCUCGAGCCCGGGUAAGCGUAAAUAGUCUGCAUGCCGCCGGGCGCCAUGCCUGCAGGUCGACUCUAGAAAACAUG,binding signal,PUM1 PUF domain R8-FFR,4.67 log2 enrichment (interaction score)
same,binding signal,PUM1 PUF domain R8-LFR,4.59 log2 enrichment (interaction score)
GGCUAGAACUAGUGGAUCCCCCGGCGCCCGGCGGCUCGAGCCCGGGUAAGUGUGAAUAGUCUGCAUGCCGCCGGGCGCCAUGCCUGCAGGUCGACUCUAGAAAACAUG,binding signal,PUM1 PUF domain R5-GTE,3.8 log2 enrichment (interaction score)
GGCUAGAACUAGUGGAUCCCCCGGCGCCCGGCGGCUCGAGCCCGGGUAAGUGCAAAUAGUCUGCAUGCCGCCGGGCGCCAUGCCUGCAGGUCGACUCUAGAAAACAUG,binding signal,PUM1 PUF domain R6-AYR,3.72 log2 enrichment (interaction score)
GGCUAGAACUAGUGGAUCCCCCGGCGCCCGGCGGCUCGAGCCCGGGUAAGUAUAAAUAGUCUGCAUGCCGCCGGGCGCCAUGCCUGCAGGUCGACUCUAGAAAACAUG,binding signal,PUM1 PUF domain R7-QRK,3.05 log2 enrichment (interaction score)
GGCUAGAACUAGUGGAUCCCCCGGCGCCCGGCGGCUCGAGCCCGGGUAAGUCUAAAUAGUCUGCAUGCCGCCGGGCGCCAUGCCUGCAGGUCGACUCUAGAAAACAUG,binding signal,PUM1 PUF domain R7-QRK,2.27 log2 enrichment (interaction score)
GGCUAGAACUAGUGGAUCCCCCGGCGCCCGGCGGCUCGAGCCCGGGUAAGUGUAAUUAGUCUGCAUGCCGCCGGGCGCCAUGCCUGCAGGUCGACUCUAGAAAACAUG,binding signal,PUM1 PUF domain R3-IWK,3.81 log2 enrichment (interaction score)
GGCUAGAACUAGUGGAUCCCCCGGCGCCCGGCGGCUCGAGCCCGGGUAAGUGUAAGUAGUCUGCAUGCCGCCGGGCGCCAUGCCUGCAGGUCGACUCUAGAAAACAUG,binding signal,PUM1 PUF domain R3-TVE,6.09 log2 enrichment (interaction score)
